# Reference: the supplement of paper PMC3414501
# Where a name gives a salt, the structure may show the parent alone.
# Tested on: S. cerevisiae NKY1551 his4x/his4B, sporulating;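 active = HIS4 sensitivity z-score above 5 vs DMSO controls; inactive = score 5 or below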
# Assay: HIS4 meiotic recombination assay sensitivity score (z-score vs DMSO controls); higher = stronger inhibition of sporulation/recombination, active = hit call of the paper
row,SMILES,HIS4 meiotic recombination assay sensitivity score
1,"CN1CCCC(n2nc(Cc3ccc(Cl)cc3)c3ccccc3c2=O)CC1 (configuration not stated) [Azelastine hydrochloride] (stock concentration (mM, diluted 1:100): 9.1)",10.7 (active)
2,"CN1[C@@H]2CC[C@H]1C[C@@H](OC(=O)c1c[nH]c3ccccc13)C2 [Tropisetron hydrochloride] (stock concentration (mM, diluted 1:100): 7.7)",0.82 (inactive)
3,"O=C(O)c1cc(/N=N/c2ccc(S(=O)(=O)Nc3ccccn3)cc2)ccc1O [Sulfasalazine] (stock concentration (mM, diluted 1:100): 10)",-0.54 (inactive)
4,"Nc1nc(O)c2ncn(CCC(CO)CO)c2n1 [Penciclovir] (stock concentration (mM, diluted 1:100): 10)",-0.35 (inactive)
5,"O=C(c1ccccc1)c1ccc2n1CCC2C(=O)O (configuration not stated) [Toradol] (stock concentration (mM, diluted 1:100): 6.8)",-1.15 (inactive)
6,"OC[C@H]1O[C@@H](n2cnc3c(N[C@H]4CCC[C@@H]4O)ncnc32)[C@@H](O)C1O (some centres not stated) (stock concentration (mM, diluted 1:100): 10)",1.26 (inactive)
7,"CC(C)c1nc(CN(C)C(=O)N[C@H](C(=O)N[C@@H](Cc2ccccc2)C[C@H](O)[C@H](Cc2ccccc2)NC(=O)OCc2cncs2)C(C)C)cs1 [Ritonavir] (stock concentration (mM, diluted 1:100): 10)",-1.41 (inactive)
